Source: PubChem BioAssay (several laboratories)
BJeLR viability – BJeLR cell viability loss; hit rate 0.17% among 300,000; inhibition, % (no concentration beside the values); BJeLR (HRASV12) viability, CellTiter-Glo ATP luminescence, 48 h; in the data active = inhibition above about 50%
PrP UTR inh – inhibition of PrP 5' UTR reporter expression. inhibition, % (concentration not given with the values). cell-based PrP 5' UTR mRNA reporter, plate reader. hit rate 0.35% among 340,000. AID 488862; in the data active = inhibition above about 52%
PfHsp40 yeast – restores yeast growth despite PfHsp40 toxicity | hit rate 0.68% among 340,000 | S. cerevisiae expressing PfHsp40, growth rescue, ATP luminescence | growth rescue, % at 12.5 µM; in the data active = growth rescue above about 28%, passing the limit was not always enough;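 also: yeast W303a lacking pdr1 and pdr3 grown in galactose medium; growth measured after three days at 30 °C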
CCHFV vOTU inh – CCHFV vOTU protease inhibition | Pep-AMC fluorescence | inhibition, % at 11.5 µM | hit rate 0.55% among 370,000 | AID 651958; in the data active = inhibition above about 30%
Y pestis TopoI – blocks Yersinia pestis topoisomerase I activity; Y. pestis Topo-I cleavage product accumulation, plate reader; activity, % at 10 µM; hit rate 0.064% among 360,000; AID 504884; in the data active = activity above about 50%, passing the limit was not always enough
PrPC TRFRET – reduces human prion protein on the cell surface | P04156 | cell surface PrPC, TR-FRET read-out | inhibition, % at 13.8 µM | hit rate 0.43% among 370,000 | AID 720596; in the data active = inhibition above about 24%
Each line names hits and unclear results; the compound was inactive in the other large screens; ! = a repeat was not active. Shown are actives, neighbours in structure and some others; about 2% of the full set was active somewhere.

COC(=O)[C@]12C[C@H](CC(=O)N3CCC(c4ccccc4)CC3)C(=O)N(CCC3=CCCCC3)C1=C[C@H](C1CCCC1)O[C@@H]2C	none (no result: BJeLR viability, PrP UTR inh, PfHsp40 yeast, Y pestis TopoI)
C#CCNC(=O)C[C@@H]1C(=O)N(Cc2ccc(OC)cc2)/C2=C/CCCCC[C@@]21C(=O)OCC	none (no result: BJeLR viability, PrP UTR inh, PfHsp40 yeast, Y pestis TopoI)
COc1ccc(NC(=O)N(C)C[C@H]2Oc3ccc(NC(=O)Nc4ccc5c(c4)OCO5)cc3C(=O)N([C@H](C)CO)C[C@@H]2C)cc1	PfHsp40 yeast 54.3 (no result: BJeLR viability)
Cc1noc(C)c1S(=O)(=O)N1CCCc2nc(-c3ccc(F)cc3)ccc21	none (no result: BJeLR viability, PrP UTR inh, PfHsp40 yeast, Y pestis TopoI)
Cc1c(Cl)cccc1NC(=S)NCCC(c1ccccc1)c1ccccc1	PfHsp40 yeast 54
CCc1ccc([C@@H]2CC=C(C(=O)O)[C@H](c3ccc(Cl)cc3)N2S(=O)(=O)c2ccc(C)cc2)cc1	PfHsp40 yeast 281 (no result: BJeLR viability)
C=CCOC(=O)c1[nH]c2c(c1C)C(=O)CC(c1ccco1)C2 (stereo not drawn)	none (no result: PrP UTR inh, PfHsp40 yeast, CCHFV vOTU inh, Y pestis TopoI, PrPC TRFRET)
O=C(Nc1cc(S(=O)(=O)N2CCOCC2)ccc1O)c1ccc(NS(=O)(=O)c2ccc(Cl)s2)cc1	none
CCCCc1c(-c2ccccc2OC)ncn1Cc1ccccc1F	none (no result: BJeLR viability, PrP UTR inh, PfHsp40 yeast, Y pestis TopoI)
NC(=O)C1CCN(c2nc(-c3ccc(Oc4ccccc4)cc3)cs2)CC1	none (no result: BJeLR viability, PrP UTR inh, PfHsp40 yeast, CCHFV vOTU inh, Y pestis TopoI)
COC(=O)c1cc2c(c3c4ccccc4n(S(C)(=O)=O)c13)C(=O)N(Cc1ccccc1)C2	none (no result: BJeLR viability, PrP UTR inh, PfHsp40 yeast, Y pestis TopoI)
COc1ccccc1C(=O)NCCCNC(=O)c1ccccn1	none
Cc1ccc(/C=C2/C(=O)ON=C2c2ccccc2)o1	BJeLR viability 51
COCC(=O)Oc1c(S(=O)(=O)c2ccc(C)cc2)c(C)nn1-c1ccccc1	PfHsp40 yeast 157
COc1cccc(CNC(=O)C[C@H]2CC[C@H]3[C@@H](COc4ccc(NC(=O)c5cccs5)cc4C(=O)N3C)O2)c1	none (no result: BJeLR viability, PrP UTR inh, PfHsp40 yeast, Y pestis TopoI)
COC(=O)[C@]12C[C@H](CC(=O)N3CCN(C(=O)C4CC4)CC3)C(=O)N(Cc3ccc4c(c3)OCO4)C1=C[C@H](C(C)C)O[C@@H]2C1CC1	none (no result: BJeLR viability, PrP UTR inh, PfHsp40 yeast, Y pestis TopoI)
CCCC(=O)N1CCC(NS(=O)(=O)c2ccc3c(c2)CCN3C(C)=O)CC1	none (no result: BJeLR viability, PrP UTR inh, PfHsp40 yeast, Y pestis TopoI)
Cc1ccc(C2CC2C(=O)NNC(=S)Nc2cccc(Cl)c2)cc1 (stereo not drawn)	PfHsp40 yeast 79
CCCCC[C@H]1CCCCC[C@H](O)C[C@H](O)[C@@H](O)/C=C/C(=O)O1	none (no result: BJeLR viability, PrP UTR inh, PfHsp40 yeast, Y pestis TopoI)
CC1=NN(C(N)=S)C(=O)C1N=Nc1cccc(Cl)c1C (stereo not drawn)	PfHsp40 yeast 104
CC(=NN1CCN(c2ccccn2)CC1)c1ccccc1O	none (no result: BJeLR viability, PrP UTR inh, PfHsp40 yeast, Y pestis TopoI)
CC(C)c1ccc(N(CC(=O)NCc2ccc(F)cc2)C(=O)c2snc(C(N)=O)c2N)cc1	Y pestis TopoI 67
Cc1nc(-c2ccccn2)nc(N(C)c2ccccc2)c1Cl	PfHsp40 yeast 179.8
Cc1ccc2oc(/N=C(\N)NC(=O)C3CC3)nc2c1	none
Clc1ccc(-n2c(SCc3cccc4ccccc34)nnc2-c2ccco2)cc1	none (no result: BJeLR viability, PrP UTR inh, PfHsp40 yeast, Y pestis TopoI)
O=[N+]([O-])c1ccc(/C=N/NC(=S)Nc2ccc(Cl)cc2Cl)s1	PfHsp40 yeast 240
Cc1cc(Cl)ccc1OC(C)C(=O)Nc1ccc(C(=O)Nc2ccccc2C(=O)O)cc1 (stereo not drawn)	PfHsp40 yeast 51.7
COc1ccc2nc3cc(Cl)ccc3c(Nc3cc(C(C)C)c(O)cc3C)c2c1	none
O=C(O)CSc1nc(-c2ccc(Cl)cc2)nc2c1oc1ccccc12	PfHsp40 yeast 348.3
COCCCn1c(-c2ccc(OC)cc2)cc(C(=O)NC2CCCCCCC2)c1C	Y pestis TopoI 56
CC1C/C(=C/c2ccncc2)C(=O)/C(=C/c2ccncc2)C1 (stereo not drawn)	BJeLR viability 54, PfHsp40 yeast 51
CC(C)C[C@H](NC(=O)N1CCOCC1)C(=O)N1CCC[C@H]1C(=O)NCc1ccccc1	none (no result: BJeLR viability, PrP UTR inh, PfHsp40 yeast, Y pestis TopoI)
COc1cc2[nH]c(=S)nc(NCC3CCCO3)c2cc1OC (stereo not drawn)	none
c1ccc(CNc2nc(NCc3cccs3)nc3ccsc23)cc1	none (no result: BJeLR viability, PrP UTR inh, PfHsp40 yeast)
O=c1oc2ccccc2c(O)c1/C=C1\C=Nc2ccccc21	PfHsp40 yeast 110
COc1cc2[nH]c(=S)nc(NC3CCCCCC3)c2cc1OC	PrPC TRFRET 25 (no result: BJeLR viability)
O=[N+]([O-])c1ccccc1-c1cc(-c2cc(Cl)ccc2O)n[nH]1	PfHsp40 yeast 145
COC(=O)C1CN(C2CC2)CCS(=O)(=O)N1Cc1cn(Cc2ccccc2)nn1 (stereo not drawn)	none (no result: BJeLR viability, PrP UTR inh, PfHsp40 yeast, Y pestis TopoI)
Clc1nc(-c2ccccn2)nc2scc(-c3ccccc3)c12	PfHsp40 yeast 399.6
C(=N\N1CCOCC1)/c1ccsc1	PfHsp40 yeast 93.7
C[C@@H]1Cc2c(O)c(O)cc(O)c2C(=O)O1	none (no result: CCHFV vOTU inh, PrPC TRFRET)
COc1cc(Cn2cc([C@]34C[C@H]5C(=O)N(C)CC(=O)N5[C@H]3N(S(=O)(=O)c3ccccc3)c3ccccc34)c3ccccc32)cc(OC)c1	none (no result: BJeLR viability, PrP UTR inh, PfHsp40 yeast, CCHFV vOTU inh, Y pestis TopoI)
Cc1ccc(Cn2cc(CN3[C@H](CC(C)C)COc4cc(Br)ccc4S3(=O)=O)nn2)cc1	none (no result: BJeLR viability, PrP UTR inh, PfHsp40 yeast, Y pestis TopoI)
O=[N+]([O-])c1ccc(O)c(-c2cc(C(F)(F)F)nc(-c3ccccc3)n2)c1	BJeLR viability 68
Cc1ccc(C(O)(C(=O)NNc2ccc3ccccc3n2)c2ccc(C)cc2)cc1	PfHsp40 yeast 75!
N#Cc1c(-c2ccccc2)nc(SCC(=O)N2c3ccccc3Sc3ccccc32)[nH]c1=O	CCHFV vOTU inh 32.6
COC(=O)c1cc(-c2ccc(Cl)s2)c(=O)n2c1CCC2	none (no result: BJeLR viability, PrP UTR inh, PfHsp40 yeast, Y pestis TopoI)
CCc1ccc(NC(=O)COC(=O)/C=C/c2c(C)nn(C3CCS(=O)(=O)C3)c2Cl)cc1 (stereo not drawn)	PfHsp40 yeast 59
COC(=O)CSc1nc2cc3c(cc2cc1C)OCCO3	PfHsp40 yeast 163
O=C(Cc1ccc(NC(=O)C2CCCN(C(=O)c3ccccc3)C2)cc1)Nc1cccc(C(=O)N2CCCC2)c1 (stereo not drawn)	none (no result: BJeLR viability, PrP UTR inh, PfHsp40 yeast, Y pestis TopoI)
CC(C)(C)C1CCc2[nH]c3ccccc3c(=O)c2C1 (stereo not drawn)	PfHsp40 yeast 102
CCn1nccc1C(=O)Nc1cc(Cl)cc(Cl)c1	PfHsp40 yeast 63.0
O=C1CC(N2CCCC2)=NC(=O)N1c1ccc(Br)cc1	none (no result: BJeLR viability, PrP UTR inh, PfHsp40 yeast, Y pestis TopoI)
CCOc1ccccc1NC(=O)c1cc2c(C)nn(-c3ccccc3)c2s1	none (no result: BJeLR viability, PrP UTR inh, PfHsp40 yeast, Y pestis TopoI)
O=C(C(Sc1ccccc1)c1ccccc1)N1CCN(c2ccccc2F)CC1 (stereo not drawn)	Y pestis TopoI 54.6
O=C(CSc1ncnc2ccccc12)Nc1cc(S(=O)(=O)N2CCCCC2)ccc1Cl	none
Brc1ccc(Cn2c(-c3ccc(Br)o3)nc3ccccc32)o1	PfHsp40 yeast 56
O=C1c2ccccc2C(=O)c2c(O)c(O)cc(O)c21	PfHsp40 yeast 179 (no result: BJeLR viability)
Nc1c(Cl)cc(Cl)cc1C(=O)OCC(=O)NC1CC1	PfHsp40 yeast 124.4
COc1ccc(-c2cc(-c3nc4ccccn4c3NCc3ccccc3)ccc2OC)cc1	PrPC TRFRET 85 (no result: BJeLR viability)
Cc1[nH]c2c(ccc3cccnc32)c1C	none
COc1ccc(CN2CCN(C(=O)C3CC(=O)N(C4CCCCCC4)C3)CC2)c(OC)c1OC (stereo not drawn)	Y pestis TopoI 74
CC(=O)N1C[C@@H](CO)[C@@H](N(C)C(=O)Nc2cccc3ccccc23)C[C@H]1c1ccccc1	none (no result: BJeLR viability, PrP UTR inh, PfHsp40 yeast, Y pestis TopoI)
